{"source": "PubChem BioAssay (NCATS)", "key": {"[1]": {"molecular_target": "Bile acid receptor (Homo sapiens) (UniProt Q96RI1)", "sequence (Q96RI1 whole entry, looked up)": "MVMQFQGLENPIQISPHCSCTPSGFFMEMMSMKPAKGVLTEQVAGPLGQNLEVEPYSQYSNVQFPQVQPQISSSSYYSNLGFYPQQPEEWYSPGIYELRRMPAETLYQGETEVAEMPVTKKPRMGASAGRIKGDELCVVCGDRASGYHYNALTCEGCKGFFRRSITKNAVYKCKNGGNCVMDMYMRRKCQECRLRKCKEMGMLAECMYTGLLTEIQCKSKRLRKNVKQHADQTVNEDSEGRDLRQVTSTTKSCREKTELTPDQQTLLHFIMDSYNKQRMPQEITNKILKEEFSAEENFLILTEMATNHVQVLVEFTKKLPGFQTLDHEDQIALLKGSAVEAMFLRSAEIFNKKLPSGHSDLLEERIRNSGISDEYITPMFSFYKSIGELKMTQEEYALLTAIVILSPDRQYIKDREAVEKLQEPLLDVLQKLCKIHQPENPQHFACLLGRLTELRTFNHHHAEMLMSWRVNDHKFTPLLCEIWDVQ", "experiment": "qHTS assay for small molecule agonists of farnesoid X receptor signaling (AID 588527);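 also: series mostly up to about 77 µM; 0% = vehicle basal and 100% = reference agonist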", "details": "HEK293T FXR-UAS-bla, beta-lactamase ratio, 16 h; stronger effect = higher value", "summary_of_the_method": "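Read-out: beta-lactamase reporter fluorescence with CCF4 substrate in GeneBLAzer FXR-UAS-bla HEK293T cells, after 16 h compound exposure at 37 C. Response scaled between DMSO basal (0%) and chenodeoxycholic acid at 100 uM (100%).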"}, "[2]": {"experiment": "qHTS assay for small molecule antagonists of peroxisome proliferator-activated receptor delta signaling (AID 588535);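 also: cells co-treated with a PPAR-delta agonist as stimulator during compound exposure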", "details": "HEK293T PPARd-UAS-bla, beta-lactamase FRET ratio, 18 h; 460 nm channel", "summary_of_the_method": "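GeneBLAzer PPAR-delta-UAS-bla HEK293T cells in medium with 2% charcoal/dextran FBS were preincubated 5 hrs at 37 C, then given compounds, incubated 18 hrs at 37 C, and read by CCF4 beta-lactamase fluorescence; IC50 from Hill fits.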"}}, "note": "Several values for one entry are separate records, joined by “and”; a condition that tells them apart may be missing. Identical values can stand only once. Records with an inconclusive call do not appear. Activity calls are given as the source filed them. Calls follow the shape of the full dose curve.", "data": [{"smiles": "Cc1ccc(C)c(OCCCC(C)(C)C(=O)O)c1", "values": [{"measurement": "activation", "setting": "[1]", "result": "-2.62% (inactive) and -0.135% (inactive)"}]}, {"smiles": "Oc1cccc2cccnc12", "values": [{"measurement": "max response", "setting": "[2]", "result": "-10.4% and -24.8%"}]}]}
